LmPK inh = inhibitors of Leishmania mexicana pyruvate kinase; purified LmPK, Kinase-Glo ATP luminescence, 1 h; Potency, µM (highest dose often 57.5 µM), most hits filed as inhibitors; 290,000 tested, 0.37% active
Target sequence (Q27686 whole entry, looked up): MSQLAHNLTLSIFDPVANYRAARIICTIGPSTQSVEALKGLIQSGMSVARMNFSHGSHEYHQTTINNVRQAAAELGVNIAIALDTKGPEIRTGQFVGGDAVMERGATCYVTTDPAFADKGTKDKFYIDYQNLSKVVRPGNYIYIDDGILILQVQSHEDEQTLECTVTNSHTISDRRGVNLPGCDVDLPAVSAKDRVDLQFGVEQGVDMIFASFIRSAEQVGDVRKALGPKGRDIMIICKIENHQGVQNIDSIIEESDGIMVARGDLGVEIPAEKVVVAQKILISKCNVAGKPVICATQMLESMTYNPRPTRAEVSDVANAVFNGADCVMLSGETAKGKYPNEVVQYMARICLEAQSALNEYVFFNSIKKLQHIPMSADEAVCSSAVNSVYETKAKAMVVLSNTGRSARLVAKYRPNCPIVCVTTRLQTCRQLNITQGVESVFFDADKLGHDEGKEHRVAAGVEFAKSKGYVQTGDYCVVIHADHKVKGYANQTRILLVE
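Purified LmPK (0.1 nM) converted ADP (0.1 mM) to ATP with PEP (0.5 mM) in imidazole buffer pH 7.2 with KCl and MgCl2, 1 h at room temperature. ATP was read by Kinase-Glo luminescence; data normalized to uninhibited and no-enzyme controls.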
CHX counter = affects cycloheximide protein synthesis inhibition readout, counter-screen. AID 2314. cell reporter, cycloheximide protein synthesis inhibition counterscreen. 300,000 tested, 12% active. max response, %; in the data active = max response mostly above about 13%, no sharp cut-off; inactive = mostly below about 14%; note: read at 38.3 µM for the half of the compounds with a filed dose
RE007 growth inh = less growth of the S. pombe RE007 Vpr strain. S. pombe RE007 Vpr strain, BacTiter-Glo ATP luminescence, 24 h. Potency, µM (top dose mostly 92.2 µM), hits mostly inhibitors. 360,000 tested, 0.21% active. AID 651644; active = well fitted falling curve with a large enough effect; inconclusive = small, poorly fitted or top-dose-only effect; inactive = no such curve, though single readings can be large or run the other way; note: nearly all actives have a fitted effect of over 50% in size
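Fission yeast strain RE007, carrying one chromosomally integrated HIV-1 vpr copy, was seeded at OD 0.01 in PMG+AL medium with 23 nL pinned compound. After 24 h at 30 °C and 99% humidity, viability was read by BacTiter-Glo luminescence.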
Giardia FBPA inh = blocks Giardia fructose-bisphosphate aldolase activity; AID 2451; 290,000 tested, 0.71% active; Potency, µM (titrated, usually from 59.6 µM), most hits filed as inhibitors; purified Giardia FBPA; note: nearly all actives have a fitted effect of over 55% in size
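40 nM FBPA preincubated 10 min at RT with compound (up to 57.5 uM final), then substrate plus GAPDH/TPI/NAD/arsenate coupling and diaphorase/resazurin added. Fluorescence read after 20 min at RT, 525/598 nm.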
Shiga inhibitor = Shiga toxin inhibition | Vero cells, Shiga toxin protein synthesis inhibition reporter | 290,000 tested, 9.2% active | inhibition, % at 38.7 µM; in the data active = inhibition mostly above about 28%, no sharp cut-off; inactive = mostly below about 43%
TbPYK inhibitor = T. brucei pyruvate kinase inhibition; 410,000 tested, 0.12% active; AID 624173; Potency, µM (highest dose often 76.8 µM), usual class: inhibitors; Q57TT1; TbPYK enzyme, Kinase-Glo Plus ATP luminescence, 45 min; note: nearly all actives have a fitted effect of over 50% in size
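Quantitative HTS: titrated library compounds versus trypanosomal pyruvate kinase in TEA buffer (pH 7.2) containing KCl, MgCl2, BSA and Tween-20. Reactions were initiated with ADP, 130 uM final. Kinase-Glo Plus luminescence was read after 45 min at RT.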
Hits are given with their value; i = inactive; ? = inconclusive; nt = no result shown; [ ] = remark or other dose. The full list was thinned out, with hits kept by preference. Unless noted, calls come from the whole dose curve; as a rule, active = well fitted curve in the direction sought with a large enough effect; inconclusive = small, poorly fitted or top-dose-only effect, or another doubt; inactive = no such curve, though single readings can be large; an effect the other way counts as inactive or inconclusive.

SMILES	LmPK inh	CHX counter	RE007 growth inh	Giardia FBPA inh	Shiga inhibitor	TbPYK inhibitor
FC(F)Oc1ccccc1/C=N/Nc1nc2ccccc2o1	i	44.0	i	i	74.1	i
O=C1NC[C@H](CCCCN2C[C@H](Cc3ccc(O)cc3)N(Cc3ccccc3)C(=O)C2=O)N(CC2CCCCC2)C1=O	nt	nt	i	nt	nt	i
CC[C@]12c3[nH]c4ccc(OC)cc4c3CCN1C(=O)C(CC(=O)NCCCN(C)C)C[C@@H]2C(=O)N1CCN(C(=O)c2ccco2)CC1 (some centres not stated)	nt	nt	i	nt	nt	i
Cc1cc(C)c(Cn2c3ccccc3c3cnn(CC(=O)NCCCc4ccccc4)c(=O)c32)c(C)c1	nt	nt	nt	nt	nt	i
CC(Oc1ccccc1)C(=O)Nc1nc(-c2ccccn2)cs1 (configuration not stated)	nt	nt	?	nt	nt	i
CN(CC(=O)Nc1ccccc1Cl)C(=O)COC(=O)c1nc(Cl)c(Cl)c(Cl)c1Cl	i	45.2	i	i	52.5	i
COc1ccc2c(COC(=O)c3n[nH]c4ccccc34)cc(=O)oc2c1	i	26.0	i	i	106.8	i
CN(C)S(=O)(=O)Oc1ccc(C(=O)Nc2cccc(Cl)c2)cc1	i	55.5	i	i	89.1	i
CC(=O)Nc1ccc(N=Cc2nc(-c3ccc(C)cc3)oc2O)cc1	i	i	i	i	i	i
Nc1nc(N)nc(COc2ccccc2)n1	i	42	i	i	96	i
CCN1C(=O)[C@H]2[C@@H]3[C@H](O)[C@H](O)CC(=O)[C@H]3CC[C@H]2C1=O	nt	nt	nt	i[12.9 µM]	nt	nt
c1ccc(-c2cnc(-c3ccccc3)nc2)cc1	?	69	i	i	88	i
Cc1ccc(C2C(C#N)=C(N)Oc3n[nH]c(C)c32)cc1 (configuration not stated)	i	i	i	i	i	i
COc1ccc2cc(-c3ccccc3)c(=O)oc2c1	i	32	i	i	52	i
COC(=O)c1ccc2nc(-c3ccccc3)c(Cc3ccc(C)cc3)n2c1	nt	nt	i	nt	nt	i
Clc1ccccc1COc1ccccc1-c1nnco1	i	i	i	i	i	i
Cn1nnc2c(N3CCCCC3)ncnc21	nt	nt	nt	nt	nt	i
